This note sets out measurements from the supplement of paper PMC10037445.

Where “and” joins values, the source holds several entries; their conditions need not be identical. Equal entries are not always repeated. Whole data set: some 2,900 compounds, median “NF-kB SEAP reporter activity, fold change vs agonist alone” near 0.99, cut for the highest 2% near 2.6. This excerpt belongs to a sample that is enriched for the highest values.

Experiment [1] relates to RAW-Dual. As to the kind of experiment: NF-kB SEAP reporter activity, fold change vs agonist alone; cytotoxicity flag (confluency mask): not cytotoxic; higher = enhanced NF-kB activity. In a few lines:
(§1)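 Cytotoxic wells were those whose IncuCyte confluency was below 70% of agonist controls in both mask sets. The cells were RAW-Dual macrophages at 50,000 cells/well in DMEM on 384-well plates, dosed with 50 nL of library stock by pin tool, stimulated with a PRR agonist 1 h later, and kept at 37 °C, 5% CO2 for 20 hours. IRF and NF-κB reporter activity, as fold change over agonist-alone wells, came from supernatant read by QuantiLuc luminescence and QuantiBlue absorbance, respectively.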

Experiment [2] deals with RAW-Dual. As to the kind of experiment: NF-kB SEAP reporter activity, fold change vs agonist alone; higher = enhanced NF-kB activity. As to conditions: library stock concentration (final ~1000-fold dilution): 10 mM. In outline: as §1
The test system of experiment [3] is RAW-Dual. As to the kind of experiment: NF-kB SEAP reporter activity, fold change vs agonist alone; cytotoxicity flag (confluency mask): cytotoxic (confluency <70% of control); higher = enhanced NF-kB activity. In outline: as §1
[4] abbreviates: agonist: ODN 1826 (TLR9) 0.5 ug/mL.
Where [5] appears, read: agonist: Pam2CSK4 (TLR2/6) 0.1 ug/mL.
Where [6] appears, read: agonist: Pam3CSK4 (TLR2/1) 0.1 ug/mL.
The mark [7] stands for this setting: cytotoxicity flag (confluency mask): not cytotoxic, agonist: Imiquimod (TLR7) […].
[8] abbreviates: cytotoxicity flag (confluency mask): not cytotoxic, agonist: MPLA (TLR4) […].

On to `O=C(CCNC(=O)c1ccc(OC(F)(F)F)cc1)NC1CCCc2ccccc21` (stereo unspecified) (library stock concentration (final ~1000-fold dilution): 10 mM), for which the “NF-kB SEAP reporter activity” value in experiment [1] (agonist: LPS (TLR4) 0.1 ug/mL) came to 0.767; in experiment [1] (setting [4]) it was 1.33; in experiment [1] (setting [5]) it was 0.519; in experiment [1] (setting [6]), 0.68.

Consider `O=C(CCNC(=O)c1ccc(OC(F)(F)F)cc1)NC1CCCc2ccccc21` (stereo unspecified), for which the “NF-kB SEAP reporter activity” value worked out at 1.66 in experiment [2] (setting [7]) and 1.13 in experiment [2] (setting [8]).

On to `COc1cc2c(cc1OC)CC(=O)N(CCCN(C)CC1Cc3cc(OC)c(OC)cc31)CC2.Cl` (stereo unspecified) (library stock concentration (final ~1000-fold dilution): 10 mM), for which the “NF-kB SEAP reporter activity” value in experiment [1] (agonist: LPS (TLR4) 0.1 ug/mL) was 1.3; in experiment [1] (setting [4]), 0.895; in experiment [1] (setting [5]), 0.867; in experiment [1] (setting [6]) it was 1.1.

For `COc1cc2c(cc1OC)CC(=O)N(CCCN(C)CC1Cc3cc(OC)c(OC)cc31)CC2.Cl` (stereo unspecified), the “NF-kB SEAP reporter activity” value in experiment [2] (setting [7]) is 0.885; in experiment [2] (setting [8]), 0.951.

On to `CCOC(=O)NC1CCC2C(C1)CC1C(=O)OC(C)C1C2/C=C/c1ccc(-c2cccc(F)c2)cn1` (stereo unspecified) (library stock concentration (final ~1000-fold dilution): 10 mM), for which the “NF-kB SEAP reporter activity” value in experiment [1] (agonist: LPS (TLR4) 0.1 ug/mL) is 0.824; in experiment [1] (setting [4]), 0.243; in experiment [1] (setting [5]) it was 0.212; in experiment [1] (setting [6]) it was 0.158.

For the compound `CCOC(=O)NC1CCC2C(C1)CC1C(=O)OC(C)C1C2/C=C/c1ccc(-c2cccc(F)c2)cn1` (stereo unspecified), the entries for the “NF-kB SEAP reporter activity” value in experiment [2] (setting [7]) and in experiment [2] (setting [8]) were 0.145 and 0.289, respectively.

As for `NC(=O)N1CCC(CC(=O)N2CCC(C3c4ncc(Br)cc4CCc4cc(Cl)cc(Br)c43)CC2)CC1` (stereo unspecified) (library stock concentration (final ~1000-fold dilution): 10 mM), the “NF-kB SEAP reporter activity” value was 0.422 in experiment [3] (agonist: LPS (TLR4) 0.1 ug/mL), 0.347 in experiment [3] (setting [4]), 0.171 in experiment [3] (setting [5]) and 0.223 in experiment [3] (setting [6]).

With `NC(=O)N1CCC(CC(=O)N2CCC(C3c4ncc(Br)cc4CCc4cc(Cl)cc(Br)c43)CC2)CC1` (stereo unspecified), the “NF-kB SEAP reporter activity” value in experiment [2] (cytotoxicity flag (confluency mask): cytotoxic (confluency <70% of control), agonist: Imiquimod (TLR7) […]) stood at 0.614; in experiment [2] (cytotoxicity flag (confluency mask): cytotoxic (confluency <70% of control), agonist: MPLA (TLR4) […]), 0.603.

For the compound `CC(=O)Nc1ccc(C(=O)Nc2ccccc2N)cc1`, the “NF-kB SEAP reporter activity” value in experiment [2] (setting [7]) turned out to be 2.21; in experiment [2] (setting [8]), 1.74.

Take `CC(=O)Nc1ccc(C(=O)Nc2ccccc2N)cc1` (library stock concentration (final ~1000-fold dilution): 10 mM): the “NF-kB SEAP reporter activity” value in experiment [1] (agonist: LPS (TLR4) 0.1 ug/mL) came out at 2.28; in experiment [1] (setting [4]) it was 2.86; in experiment [1] (setting [5]), 0.724; in experiment [1] (setting [6]), 0.832.

With `Nc1ccccc1NC(=O)c1cnccn1` (library stock concentration (final ~1000-fold dilution): 10 mM), the “NF-kB SEAP reporter activity” value was 1.4 in experiment [1] (agonist: LPS (TLR4) 0.1 ug/mL), 1.16 in experiment [1] (setting [4]), 0.443 in experiment [1] (setting [5]) and 0.532 in experiment [1] (setting [6]).

`Nc1ccccc1NC(=O)c1cnccn1`: the “NF-kB SEAP reporter activity” value in experiment [2] (setting [7]) worked out at 0.997; in experiment [2] (setting [8]) it was 1.12.

With `O=C(Nc1ccc(O)cc1)c1ccccc1O` (library stock concentration (final ~1000-fold dilution): 10 mM), the “NF-kB SEAP reporter activity” value in experiment [1] (agonist: LPS (TLR4) 0.1 ug/mL) worked out at 1.17; in experiment [1] (setting [4]), 1.93; in experiment [1] (setting [5]) it was 0.921; in experiment [1] (setting [6]) it was 1.04.

Turning to `O=C(Nc1ccc(O)cc1)c1ccccc1O`, the “NF-kB SEAP reporter activity” value was 1.68 in experiment [2] (setting [7]) and 1.24 in experiment [2] (setting [8]).

Take `CO/N=C(\C(=O)NC1C(=O)N2C(C(=O)O)=C(CSc3nnnn3C)CSC12)c1csc(N)n1.CO/N=C(\C(=O)NC1C(=O)N2C(C(=O)O)=C(CSc3nnnn3C)CSC12)c1csc(N)n1.Cl` (stereo unspecified): the “NF-kB SEAP reporter activity” value in experiment [2] (setting [8]) stood at 1.06.

As for `CO/N=C(\C(=O)NC1C(=O)N2C(C(=O)O)=C(CSc3nnnn3C)CSC12)c1csc(N)n1.CO/N=C(\C(=O)NC1C(=O)N2C(C(=O)O)=C(CSc3nnnn3C)CSC12)c1csc(N)n1.Cl` (stereo unspecified) (library stock concentration (final ~1000-fold dilution): 10 mM), the “NF-kB SEAP reporter activity” value in experiment [1] (agonist: LPS (TLR4) 0.1 ug/mL) was 0.999; in experiment [1] (setting [4]), 0.966; in experiment [1] (setting [5]), 1.14; in experiment [1] (setting [6]), 0.939.

`Cl.Cl.N/C(=N\OCC(O)CN1CCCCC1)c1cccnc1` (stereo unspecified): the “NF-kB SEAP reporter activity” value in experiment [2] (setting [7]) turned out to be 0.94; in experiment [2] (setting [8]), 1.08.

As to `Cl.Cl.N/C(=N\OCC(O)CN1CCCCC1)c1cccnc1` (stereo unspecified) (library stock concentration (final ~1000-fold dilution): 10 mM), the “NF-kB SEAP reporter activity” value in experiment [1] (agonist: LPS (TLR4) 0.1 ug/mL) was found to be 1.1; in experiment [1] (setting [4]) it was 0.949; in experiment [1] (setting [5]), 1.15; in experiment [1] (setting [6]) it was 1.09.

With `NC(CSC(c1ccccc1)(c1ccccc1)c1ccccc1)C(=O)O` (stereo unspecified), the “NF-kB SEAP reporter activity” value in experiment [2] (setting [7]) amounted to 0.946; in experiment [2] (setting [8]) it was 0.976.

Regarding `NC(CSC(c1ccccc1)(c1ccccc1)c1ccccc1)C(=O)O` (stereo unspecified) (library stock concentration (final ~1000-fold dilution): 10 mM), the “NF-kB SEAP reporter activity” value in experiment [1] (agonist: LPS (TLR4) 0.1 ug/mL) turned out to be 0.775; in experiment [1] (setting [4]), 0.732; in experiment [1] (setting [5]) it was 0.699; in experiment [1] (setting [6]), 0.656.

With `CC(C)c1nc(N(C)S(C)(=O)=O)nc(-c2ccc(F)cc2)c1/C=C/C(O)CC(O)CC(=O)O` (stereo unspecified) (library stock concentration (final ~1000-fold dilution): 10 mM), the “NF-kB SEAP reporter activity” value amounted to 0.973 in experiment [1] (agonist: LPS (TLR4) 0.1 ug/mL), 1.18 in experiment [1] (setting [4]), 1.21 in experiment [1] (setting [5]) and 1.1 in experiment [1] (setting [6]).

Turning to `CC(C)c1nc(N(C)S(C)(=O)=O)nc(-c2ccc(F)cc2)c1C=CC(O)CC(O)CC(=O)O` (stereo unspecified) (library stock concentration (final ~1000-fold dilution): 10 mM), the “NF-kB SEAP reporter activity” value in experiment [1] (agonist: LPS (TLR4) 0.1 ug/mL) came out at 1.43; in experiment [1] (setting [4]), 1.24; in experiment [1] (setting [5]), 1.01; in experiment [1] (setting [6]), 1.2.

For the compound `CC(C)n1c(C=CC(O)CC(O)CC(=O)O)c(-c2ccc(F)cc2)c2ccccc21` (stereo unspecified), the “NF-kB SEAP reporter activity” value in experiment [2] (setting [7]) stood at 2.45; in experiment [2] (setting [8]), 2.14.

As to `O=C(O)CC(O)CC(O)C=Cc1c(C2CC2)nc2ccccc2c1-c1ccc(F)cc1` (stereo unspecified), the “NF-kB SEAP reporter activity” value in experiment [2] (setting [7]) amounted to 2.52; in experiment [2] (setting [8]), 2.05.

As to `CC(C)c1nc(N(C)S(C)(=O)=O)nc(-c2ccc(F)cc2)c1C=CC(O)CC(O)CC(=O)O` (stereo unspecified), the “NF-kB SEAP reporter activity” value stood at 0.909 in experiment [2] (setting [7]) and 1.05 in experiment [2] (setting [8]).

For `CC(C)c1nc(N(C)S(C)(=O)=O)nc(-c2ccc(F)cc2)c1/C=C/C(O)CC(O)CC(=O)O` (stereo unspecified), the “NF-kB SEAP reporter activity” value in experiment [2] (setting [8]) came to 1.1.

On to `O=C(O)CC(O)CC(O)C=Cc1c(C2CC2)nc2ccccc2c1-c1ccc(F)cc1` (stereo unspecified) (library stock concentration (final ~1000-fold dilution): 10 mM), for which the “NF-kB SEAP reporter activity” value in experiment [1] (agonist: LPS (TLR4) 0.1 ug/mL) was found to be 3; in experiment [1] (setting [4]) it was 3; in experiment [1] (setting [5]), 2.4; in experiment [1] (setting [6]), 3.31.

For the compound `CC(C)c1c(C(=O)Nc2ccccc2)c(-c2ccccc2)c(-c2ccc(F)cc2)n1CCC(O)CC(O)CC(=O)O` (stereo unspecified) (library stock concentration (final ~1000-fold dilution): 10 mM), the “NF-kB SEAP reporter activity” value was 1.85 and 2.93 in experiment [1] (agonist: LPS (TLR4) 0.1 ug/mL); 1.49 and 1.82 in experiment [1] (setting [4]); 1.03 and 1.49 in experiment [1] (setting [5]); 1.3 and 1.42 in experiment [1] (setting [6]).

Turning to `CC(C)n1c(C=CC(O)CC(O)CC(=O)O)c(-c2ccc(F)cc2)c2ccccc21` (stereo unspecified) (library stock concentration (final ~1000-fold dilution): 10 mM), the “NF-kB SEAP reporter activity” value in experiment [1] (agonist: LPS (TLR4) 0.1 ug/mL) is 3.64; in experiment [1] (setting [4]) it was 2.92; in experiment [1] (setting [5]), 2.13; in experiment [1] (setting [6]), 3.38.
